Among the data in PubChem BioAssay AID1634 (National Center for Advancing Translational Sciences (NCATS), 2009) are Potency values, retold here.

Each structure is given as a SMILES string. About 150 (0.058%) of roughly 260,000 compounds were called active. Entries that show only a call come without a potency. Calls come from the whole dose curve; as a rule, active = well fitted inhibition curve with a large enough effect; inconclusive = small, poorly fitted or top-dose-only effect; inactive = no such curve, though single readings can be large or run the other way. Only a selection was taken, and actives are over-represented in it overall.
Potency is the fitted concentration of half-maximal effect.

This experiment deals with Pyruvate kinase PKM (Homo sapiens) (UniProt P14618). Description: qHTS Assay for Inhibitors of Human Muscle isoform 2 Pyruvate Kinase. Note: nearly all actives have a fitted effect of over 60% in size. The settings on record: purified PKM2, ATP generation, Kinase-Glo luminescence; series mostly up to 57.5 µM. Here is the method: NIH Chemical Genomics Center [NCGC] Matthew G. Vander Heiden, M.D., Ph.D. [Harvard Medical School, 77 Avenue Louis Pasteur, Boston, MA 02115] […] ATP generation was detected in a coupled reaction by luciferase-mediated luminescence, an ATP-dependent process. […] The enzyme was assayed at an intermediate level of activity to screen for both inhibitors and activators.
Chain of Pyruvate kinase PKM (Homo sapiens) (P14618 whole entry, looked up, canonical isoform): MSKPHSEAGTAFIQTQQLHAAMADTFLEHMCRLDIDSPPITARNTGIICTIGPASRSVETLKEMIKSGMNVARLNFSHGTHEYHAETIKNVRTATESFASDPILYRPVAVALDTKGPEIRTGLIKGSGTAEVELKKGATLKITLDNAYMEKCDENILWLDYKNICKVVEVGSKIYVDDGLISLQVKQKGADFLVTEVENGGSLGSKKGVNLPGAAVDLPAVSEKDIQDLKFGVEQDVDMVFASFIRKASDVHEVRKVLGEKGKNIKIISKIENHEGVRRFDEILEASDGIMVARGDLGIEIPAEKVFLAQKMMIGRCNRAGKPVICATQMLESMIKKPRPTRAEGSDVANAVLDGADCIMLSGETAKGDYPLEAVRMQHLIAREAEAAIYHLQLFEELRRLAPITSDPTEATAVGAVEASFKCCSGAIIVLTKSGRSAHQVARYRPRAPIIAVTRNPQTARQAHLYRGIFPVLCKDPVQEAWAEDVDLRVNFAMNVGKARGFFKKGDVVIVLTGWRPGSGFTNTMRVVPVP
NCGC Assay Protocol Summary: Three uL of substrate mix (at r.t.) in assay buffer (50 mM Imidazole pH7.2, 50 mM KCl, 7 mM MgCl2, 0.01% Tween 20, 0.05% BSA) was dispensed into white solid bottom 1,536 well microtiter plates so that the final concentrations of substrates in the assay were 0.1 mM ADP and 0.5 mM PEP. 23 nL of compound were delivered by a pin tool and 1 uL of enzyme mix in assay buffer (4 degree Celsius) was added. Plates were incubated at room temperature for 1 hour. Two uL of detection mix (Kinase-Glo, Promega; at 4 degree Celsius protected from light) was added and luminescence read by a ViewLux (Perkin Elmer) at 5 second exposure/plate. Data were normalized to the uninhibited and AC100 inhibition (no enzyme). To monitor activation, the first column contained a titration of the activator, NCGC00031955-01 (16-point 1:2 dilutions in duplicate starting at 57 uM) and the first 16 rows of column 4 contained 57 uM of NCGC00031955-01.
In the case of `COC(=O)c1cc2c(N)c(C(=O)c3ccc(Cl)cc3)sc2nc1C(OC)OC`, the Potency entry is “inactive”.
Consider `CCOC(=O)c1c(C)oc2cc(Br)c(OCC(N)=O)cc12`, for which the Potency entry was “inactive”.
Under `S=c1[nH]nc(-c2cccs2)n1/N=C/c1cn(-c2ccccc2)nc1-c1ccc(Cl)cc1` stands “inactive”; under `CN(C)/C=C1\C=C(c2ccccc2)OC1=O`, “inactive”; under `Nc1cccc(S(=O)(=O)Nc2ccc(SC(F)F)cc2)c1`, “inactive”.
Under `O=C(CCC(=O)n1ncc2ccccc21)NCc1ccccc1Cl` stands “inactive”.
The same measure for `Cc1ccc2c(Cl)c(C(=O)NCCCn3ccnc3)sc2c1`: “inactive”; for `Cc1cc(C)c2nc(-c3ccco3)cc(C(=O)O)c2c1`: “inactive”.
With `CC(=O)c1c(C)[nH]c(C(=O)Nc2cc(S(=O)(=O)N(C)C)ccc2C)c1C`, the Potency result was “inactive”.
The same measure for `O=C(NCCN1C(=O)S/C(=C\c2cccnc2)C1=O)c1ccc(S(=O)(=O)N2CCCC2)cc1`: “inactive”.
Under `O=C(CCSCCc1ccccn1)Nc1nccs1` stands “inactive”; under `CSc1nc2ccc(S(=O)(=O)N3CCc4ccccc43)cc2s1`, “inactive”; under `COc1ccccc1C(=O)NCc1nnc(SC(C)C(=O)Nc2nccs2)n1C` (centres undefined), “inactive”.
Under `O=C(Nc1ccccc1)c1nnsc1S(=O)(=O)c1ccc(Cl)cc1` stands “inactive”.
With `Nc1ccccc1Sc1cc(Cl)nnc1Cl`, the Potency result was “inactive”.
The same measure for `Oc1ccccc1CNc1ncc(Br)cc1Br`: “inactive”.
Under `N/C(=N\S(=O)(=O)c1cc(C(F)(F)F)cc(C(F)(F)F)c1)c1cccs1` stands “inactive”; under `COc1cc(/C=N\Nc2nc(-c3cccs3)c(NC(C)=O)s2)ccc1O`, “inactive”; under `COc1ccc(-n2c(SCC(=O)NCc3cccs3)nnc2-c2ccoc2C)cc1`, “inactive”.
Under `Cc1ccccc1-c1nnn(CC(=O)c2ccc(S(=O)(=O)N3CCCC3)cc2)n1` stands “inactive”.
Regarding `COc1ccc(COCCN2CCN(S(=O)(=O)c3ccccc3)CCC2=O)cc1`, the Potency entry was “inactive”.
Under `O=C(COc1cc(Cl)c(Cl)cc1Cl)NCCc1ccccn1` stands “inactive”.
On to `Cc1ccc(NN=Nc2nc3c([nH]2)c(=O)n(C)c(=O)n3C)cc1`, for which the Potency result was “inactive”.
Under `O=C(Cn1nc(CNc2ccc(Cl)cc2)[n+]2c1CCCCC2)c1ccc(Cl)cc1` stands “inactive”; under `NC(=O)COC(=O)/C=C/c1ccc2ccccc2n1`, “inactive”.
Under `CCOc1cccc2c1OC1(CCCCC1)N1N=C(c3cccnc3)CC21` (centres undefined) stands “inactive”; under `O=C(NC1=NCCS1)[C@H](Cc1ccccc1)N1C(=O)c2ccccc2C1=O`, “inactive”; under `O=S(=O)(c1ccc(F)cc1)N1CCN(C(=S)NC2CCCC2)CC1`, “inactive”.
Under `CN(C(=O)COC(=O)c1cc(-c2ccco2)nc2ccccc12)C1CCS(=O)(=O)C1` (centres undefined) stands “inactive”; under `COc1ccc(-c2nnc(SC(C)C#N)o2)cc1` (centres undefined), “inactive”; under `CC(C)Nc1ncnc2c1nnn2Cc1ccccc1`, “inactive”.
Turning to `CCNc1nc(NC(C)C)nc(OCCOC(=O)c2ccccc2)n1`, the Potency entry was “inactive”.
On to `N#Cc1nc(COc2ccc(Cl)cc2)oc1N1CCCC1`, for which the Potency result is “inactive”.
Under `C(=N\N1CCN(c2ccccn2)CC1)/C1=C(N2CCOCC2)C(=C/c2ccccc2)/CC1` stands “inactive”; under `CCCc1nc(N2CCN(C)CC2)c2sc(=S)n(-c3ccccc3)c2n1`, “inactive”; under `Cc1cc(C)c(S(=O)(=O)N2C=CC(C(F)(F)F)=NCC2)c(C)c1`, “inactive”.
Under `Cc1ccc(O)c(CNc2nc3ccccc3[nH]2)c1` stands “inactive”; under `COC(=O)C1=C(C)NC(=O)CC1c1ccccc1OC` (centres undefined), “inactive”.
The same measure for `O=C(COC(=O)CCC(=O)c1cccs1)NCc1ccco1`: “inactive”.
Consider `CCOC(=O)c1cnc(SCC(=O)Nc2cccc(OC)c2)nc1N`, for which the Potency entry was “inactive”.
The same measure for `CS(=O)(=O)Nc1cccc(C2=NN(S(=O)(=O)c3ccccc3)C(c3cccs3)C2)c1` (centres undefined): “inactive”; for `Cc1cc(C)n(-c2ccc3nncn3n2)n1`: “inactive”.
Under `CC(C)Oc1ccc(CCC(=O)NNC(=S)NCc2ccccc2)cc1` stands “inactive”; under `CN(C)N=Nc1ccc2nc[nH]c2c1`, “inactive”; under `O=C(CSc1nnc(-c2ccc(NS(=O)(=O)c3ccccc3)cc2)o1)NCC1CCCO1` (centres undefined), “inactive”.
The same measure for `Cc1cc(C)n(CCC(=O)N2CCN(S(=O)(=O)c3ccc(C)c(C)c3)CC2)n1`: “inactive”; for `Cc1ccc(S(=O)(=O)N2CCCC2C(=O)NCc2ccco2)cc1` (centres undefined): “inactive”; for `O=C(CCC(=O)N1CCN(S(=O)(=O)c2ccccc2)CC1)NC1CCCc2ccccc21` (centres undefined): “inactive”.
Regarding `COc1ccccc1-n1cnc2cc(NS(=O)(=O)c3ccccc3)ccc21`, the Potency entry is “inactive”.
Under `Cc1ccc(-c2nn(-c3ccccc3)cc2CN(Cc2ccccc2)C(=O)CCC(=O)O)o1` stands “inactive”.
As for `COc1ccc(-c2cn3ccc(C)cc3n2)cc1`, the Potency is 12.6 µM (active).
As for `O=c1cc(CO)oc(C(Nc2cccc(C(F)(F)F)c2)c2ccccn2)c1O` (centres undefined), the Potency result was “inactive”.
With `O=c1cc(Cn2nnc(-c3ccc(Cl)cc3)n2)nc2sccn12`, the Potency entry is “inactive”.
The same measure for `COc1cc2c(cc1O)[C@H](Cc1ccc(Oc3cc(C[C@@H]4NCCc5cc(OC)c(O)cc54)ccc3O)cc1)NCC2`: “inactive”; for `O=C(c1c(F)cccc1Cl)N1CCN(S(=O)(=O)c2ccc3c(c2)OCCCO3)CC1`: “inactive”; for `O=[N+]([O-])c1ccccc1Nc1ccc(O)cc1`: “inactive”.
The same measure for `COC(=O)[C@@]1(Cc2ccccc2)[C@H]2c3cc(C(=O)N4CCCC4)n(Cc4ccc(C)o4)c3C[C@H]2CN1C(=O)c1ccccc1`: “inactive”; for `CCOc1ccc(S(=O)(=O)Nc2nc3cc(OC)ccc3s2)cc1`: “inactive”.
As to `Cc1ccc(CNC(=O)C2CC(c3ccccc3[N+](=O)[O-])=NO2)o1` (centres undefined), the Potency result is “inactive”.
On to `COc1ccc(-c2nnn(CC(=O)N(CCO)C(C(=O)NC3CCCC3)c3ccc(F)cc3)n2)cc1` (centres undefined), for which the Potency entry was “inactive”.
Under `O=S(=O)(c1ccc(Br)cc1)n1ccc2ccccc21` stands “inactive”; under `O=C(COc1ccccc1[N+](=O)[O-])N/N=C/c1ccc[nH]1`, “inactive”.
The same measure for `Cc1nc2nc(COc3ccccc3)[nH]n2c(=O)c1Cc1ccccc1`: “inactive”; for `CN(C)c1ccc(C=C2C(=O)OC3(CCCC3)OC2=O)cc1`: “inactive”; for `N#Cc1c2c(c(N3CCN(CCO)CC3)n3c1nc1ccccc13)CCCC2`: “inactive”.
Under `C=CCN(C(=O)Nc1ccc2oc(C)nc2c1)c1ccccc1` stands “inactive”; under `CN(C(=O)CSc1nnc(N)s1)c1c(N)n(Cc2ccccc2)c(=O)[nH]c1=O`, “inactive”; under `Cc1ccc(S(=O)(=O)c2c(N)n(C)c3nc4ccccc4nc23)cc1`, “inactive”.
Consider `CN1CCCN(S(=O)(=O)c2ccc3c(c2)OCCO3)CC1`, for which the Potency result is “inactive”.
